Holding throughout (assay): PBM binding z-score (relative to random genomic background probes); higher = stronger binding; sequences stand for … in GC…GCGATTGACAGCGTAGAATGAAGG
Experiment [1] relates to PPARg:RXRa DBDmut IVT, anti-RXR (DBD mutation: RXRa K156A/R161A, NR concentration 270 nM, RXRa partner concentration 90 nM). The method, boiled down:
(§1)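 Custom Agilent 4×180K protein-binding microarrays carried double-stranded probes. Their 34-nt variable regions held direct-repeat seeds, single-nucleotide variants, half-site ablations and random human genomic background sequences. Arrays were incubated 1 h with ligand-free nuclear receptor dimers in PBS pH 7.4, 2% milk, 0.02% Triton X-100, 1 mM DTT, 0.2 mg/mL BSA and 0.4 mg/ml salmon testes DNA. Antibodies against each partner (one per run) detected binding, and scanned fluorescence was regression-normalized. Binding z-scores use random background probes as reference.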

The test system of experiment [2] is PPARg:RXRa IVT, anti-PPARg (NR concentration 270 nM, RXRa partner concentration 90 nM). The method, boiled down:
as §1

The test system of experiment [3] is PPARg DBDmut:RXRa IVT, anti-PPARg (DBD mutation: PPARg1 K132A/R137A, NR concentration 270 nM, RXRa partner concentration 90 nM). The method, boiled down: as §1
Experiment [4] concerns PPARg DBDmut IVT, anti-PPARg (DBD mutation: PPARg1 K132A/R137A, NR concentration 270 nM). The method, boiled down:
as §1

The subject of experiment [5] is PPARg homodimer (NR concentration 180 nM). Put shortly: as §1
The subject of experiment [6] is PXR:RXRa (NR concentration 270 nM, RXRa partner concentration 90 nM). The method, boiled down: as §1
Experiment [7] concerns PXR homodimer (NR concentration 270 nM). The method, boiled down:
as §1

Experiment [8] has as its system RARa:RXR (NR concentration 270 nM, RXRa partner concentration 90 nM). Put shortly: as §1
In experiment [9] the test system is RARa homodimer (NR concentration 270 nM). Put shortly:
as §1

In experiment [10] the test system is RARb:RXRa (NR concentration 270 nM, RXRa partner concentration 90 nM). The method, boiled down:
as §1

Experiment [11] has as its system RARb homodimer (NR concentration 270 nM). Put shortly:
as §1

The subject of experiment [12] is RARg:RXRa (NR concentration 270 nM, RXRa partner concentration 90 nM). Put shortly:
as §1

In experiment [13] the test system is RARg homodimer (NR concentration 270 nM). Put shortly:
as §1

Experiment [14] deals with RXRa DBDmut IVT, anti-RXR (DBD mutation: RXRa K156A/R161A, NR concentration 90 nM). The method, boiled down:
as §1

Experiment [15] deals with RXRa homodimer (NR concentration 180 nM). Put shortly: as §1
The test system of experiment [16] is THRa:RXRa (NR concentration 90 nM, RXRa partner concentration 90 nM). Put shortly: as §1
Experiment [17] relates to THRa homodimer (NR concentration 90 nM). The method, boiled down: as §1
Experiment [18] concerns VDR homodimer (NR concentration 270 nM). Put shortly:
as §1

Experiment [19] has as its system VDR:RXRa (NR concentration 270 nM, RXRa partner concentration 90 nM). Put shortly:
as §1

For the sequence TATACAGGGTCTAAGGCCAGAGTACGAATGTCGA, the PBM binding z-score in [1] was -0.0368; in experiment [2], 0.912; in [3], 0.973; in experiment [4], 0.725; in [5], 0.023; in experiment [6] it was -0.0788. Moreover, the PBM binding z-score in experiment [7] was 0.0324; in experiment [8] it was -0.102; in experiment [9], 0.373; in experiment [10], 0.935; in [11] it was 0.78; in [12], 0.921. Moreover, the PBM binding z-score amounted to 1.04 in [13]; 0.336 in [14]; 0.544 in experiment [15]; 1.05 in experiment [16]; 0.535 in [17]; 1.12 in experiment [18].

Turning to ACTTACGGGTCAACGGGGTTATAGCACGCGTATA, the PBM binding z-score in experiment [1] was found to be 3.04; in [2] it was 4.81; in [3] it was 1.21; in experiment [4], 1.3; in [5], 2.83; in [6], 5.57. For the same sequence, the PBM binding z-score in [7] is 2.28; in experiment [8], 5.87; in experiment [9] it was 0.668; in [10], 4.47; in experiment [11], 3.81; in experiment [12], 5.9. For the same sequence, the PBM binding z-score in experiment [13] turned out to be 5.07; in [14], 2.6; in experiment [15], 6.78; in [16], 4.23; in experiment [17] it was 1.08; in experiment [18] it was 3.81.

For CCTAGTTGGTCAAGGTCCCACACGCTATAGGTAC, the PBM binding z-score in experiment [1] was 1.11; in experiment [2], 1.17; in [3], -0.0918; in [4] it was 0.474; in [5], 1.59; in experiment [6], 0.0607. The PBM binding z-score in experiment [7] is 0.41; in [8], 0.436; in [9], 0.884; in experiment [10] it was 1.29; in experiment [11], 1.27; in [12], 0.7. Moreover, the PBM binding z-score in experiment [13] came to 1.19; in experiment [14], 0.446; in experiment [15], 0.433; in experiment [16], 0.687; in [17], 0.94; in [18], 0.734.

For the sequence CACACTAGGTCAAAGGTCAAAGTCGAGCCAACCA, the PBM binding z-score in experiment [1] turned out to be 8.09; in experiment [2], 8.84; in experiment [3] it was 5.62; in [4], 4.09; in experiment [5], 7.33; in experiment [6] it was 7.4. Moreover, the PBM binding z-score in experiment [7] was 2.74; in experiment [8] it was 9.26; in experiment [9], 4.38; in experiment [10], 5.87; in [11], 5.42; in [12] it was 9.01. In addition, the PBM binding z-score in experiment [13] was determined as 7.38; in [14], 3.45; in experiment [15] it was 10.4; in [16] it was 4.85; in experiment [17], 2.4; in [18], 4.12.

TTACCAAGGTGACCTGAGGTCGTTGATCCAACTC: the PBM binding z-score in [1] was 1.69; in [2], 2.92; in [3] it was 0.109; in [4] it was -0.145; in experiment [5] it was 1.47; in experiment [6] it was 5.57. Also, the PBM binding z-score in experiment [7] is 1.38; in experiment [8], 3.89; in [9], -0.101; in [10], 2.5; in experiment [11], 3.13; in experiment [12], 3.18. Besides, the PBM binding z-score amounted to 2.35 in experiment [13]; 0.664 in experiment [14]; 3.64 in experiment [15]; 3.94 in experiment [17]; 3.65 in [18].

With ATATGTAGGTTACGTCCGGGTCATTCAGGCTATG, the PBM binding z-score came to 7.35 in experiment [1]; 7.47 in experiment [2]; 4.19 in experiment [3]; 3.42 in [4]; 3.1 in [5]; 3.87 in experiment [6]. Further, the PBM binding z-score worked out at 2.03 in [7]; 4.08 in experiment [8]; 0.587 in experiment [9]; 2.47 in [10]; 3.02 in experiment [11]; 4.03 in [12]. Moreover, the PBM binding z-score came to 2.34 in [13]; 1.06 in experiment [14]; 4.01 in [16]; 2.88 in [17]; 4.14 in [19]; 2.91 in [18].

With TGACTGAGGTTAAAGATCAGGGAACGTGGCGTCG, the PBM binding z-score was -0.162 in experiment [1]; 1.61 in [2]; 0.314 in experiment [3]; 0.079 in [4]; 0.216 in experiment [5]; 2.03 in [6]. The PBM binding z-score in [7] was -0.418; in experiment [8] it was 2.68; in [9], -0.102; in [10], 2.05; in [11], 0.864; in experiment [12], 2.39. Besides, the PBM binding z-score amounted to 1.35 in experiment [13]; 0.903 in [14]; 3.77 in [15]; 2.41 in experiment [16]; 0.422 in [17]; 0.537 in experiment [18].

As for CAAAGTAGGTCAAGGTCAAAGTCGGTTTGTGCCA, the PBM binding z-score in [1] was 8.64; in experiment [2], 9.04; in experiment [3] it was 5.79; in experiment [4], 3.56; in experiment [5], 4.77; in experiment [6], 5.48. Moreover, the PBM binding z-score amounted to 2.55 in experiment [7]; 5.94 in [8]; 2.15 in experiment [9]; 5.07 in experiment [10]; 5.16 in [11]; 6.15 in experiment [12]. Besides, the PBM binding z-score in experiment [13] is 6.56; in experiment [14], 3.29; in experiment [15], 6; in experiment [16] it was 4.22; in experiment [17], 3.66; in experiment [18], 4.44.

(Values after the supplement of paper PMC6555819.)
